Bioassay records: PubChem BioAssay, several laboratories
This is a sample that favours compounds with a hit; in the whole collection about 2.3% have one here.
Granule exo inh: blocks lytic granule exocytosis. TALL-104 LAMP-1 surface exposure, flow cytometry; cells stimulated with thapsigargin and PMA. inhibition, % at 10 µM. 0.66% of 360,000 active. AID 651702;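 active = inhibition above about 55%, limit read from the data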
ABHD5-PLIN5 inh: ABHD5-PLIN5 protein interaction inhibition. Q00G26+Q8WTS1. Split G. princeps luciferase complementation, luminescence, 4 h. inhibition, % at 4 µM. 0.78% of 360,000 active. AID 602281;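 active = inhibition above the mean inhibition across every tested compound plus 3 SD, cut at about 22% in these data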;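 note: 0% = DMSO only wells and the 100% control is not disclosed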
NTR1 agonist: NTR1 (human) agonism | P30989 | NTR1-U2OS beta-arrestin-GFP spot imaging, agonist mode | activation, % at 20 µM | 0.17% of 330,000 active | AID 493036;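 active = activation at or above 40% of the spot to cytoplasm intensity ratio, with at least 20 cells analyzed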;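 note: 0% = DMSO without peptide and 100% = 100 nM NTR1 peptide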
HTR2A ag: agonists of mouse serotonin 5-HT2A receptor (HTR2A); P35363; CHO-K1 mHTR2A beta-arrestin complementation, luminescence; percent of 30 µM serotonin response; activation, % at 7.6 µM; 0.66% of 360,000 active; AID 624169;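 active = activation above a run cutoff, the mean activation of all tested compounds plus 3 SD, cut at about 14% in these data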;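 note: 0% = plate median of compound wells and 100% = 30 µM serotonin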
B2AR ag: human beta-2 adrenergic receptor agonism by FAP; P07550; Am2.2-beta2AR cells, FAP receptor internalization, flow cytometry; response, % (no concentration beside the values); 0.43% of 340,000 active; AID 504454;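 active = response above a set limit, near 3 SD of response in nonfluorescent compounds, cut at about 42% in these data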
Target sequence (P07550 whole entry, looked up): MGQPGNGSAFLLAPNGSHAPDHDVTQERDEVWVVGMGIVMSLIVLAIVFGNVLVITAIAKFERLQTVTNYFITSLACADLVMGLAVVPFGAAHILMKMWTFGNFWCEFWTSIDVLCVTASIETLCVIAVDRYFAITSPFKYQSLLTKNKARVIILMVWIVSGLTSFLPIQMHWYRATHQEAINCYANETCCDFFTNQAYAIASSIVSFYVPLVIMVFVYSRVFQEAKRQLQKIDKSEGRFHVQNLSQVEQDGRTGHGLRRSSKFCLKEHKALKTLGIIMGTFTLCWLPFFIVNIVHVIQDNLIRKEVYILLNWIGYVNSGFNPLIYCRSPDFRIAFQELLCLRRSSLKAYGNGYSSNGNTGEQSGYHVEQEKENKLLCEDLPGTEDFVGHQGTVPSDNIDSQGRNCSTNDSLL
OPRM1 ag: counter-screen for mouse HTR2A agonists: human mu opioid receptor agonists. shares compounds with HTR2A ag. U2OS OPRM1 beta-arrestin PathHunter, luminescence; DMSO 0%, DAMGO 9.3 µM 100%. activation, % at 9.3 µM. 5.3% of 2,300 active. AID 624380;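 active = mean activation above the mean of DMSO-only wells plus 3 SD, cut at about 0.5% in these data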
HTR2A ag conf: confirmation of mouse HTR2A serotonin receptor agonists | shares compounds with HTR2A ag | CHO-K1 PathHunter beta-arrestin recruitment, luminescence; DMSO 0%, 30 µM serotonin 100% | activation, % at 7.6 µM | 19% of 2,300 active | AID 624381;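 active = mean activation across triplicates above the hit threshold derived in the original primary screen, cut at about 15% in these data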
The depositor's hits bear a star; ? = inconclusive; · = not tested or not shown.

SMILES | Granule exo inh | ABHD5-PLIN5 inh | NTR1 agonist | HTR2A ag | B2AR ag | OPRM1 ag | HTR2A ag conf
CNC[C@H](O)c1cccc(O)c1 | 3.8 | 1.9 | 4.6 | 17.1* | · | -0.5 | 46.7*
O=C(Cn1nc(-c2nn(CC(=O)c3ccccc3)c3[n+]2CCCCC3)[n+]2c1CCCCC2)c1ccccc1 | -4.9 | 4.1 | 0.0 | -1.1 | 3.5 | · | ·
O=C(NCCCN1CCN(c2cccc(Cl)c2)CC1)c1cccc(N2CCCC2=O)c1 | 1.9 | 4.0 | 1.4 | 17.4* | 1.8 | -0.7 | 3.8
Nc1ccn(CCCN2CCN(C(=O)C3CC3)CC2)c(=O)n1 | -1.8 | 3.1 | · | -0.5 | · | · | ·
CCn1nc(NC(=O)CC(C)C)c2cc3ccc(C)cc3nc21 | 5.9 | -10.3 | 3.0 | 14.5* | 12.3 | -0.3 | -5.2
O=C(Nc1ccc(CN2CCOCC2)cc1)c1ccc(Br)cc1 | 8.4 | -2.1 | -1.3 | -2.5 | -4.4 | · | ·
CSc1ccccc1OCc1cc(C(=O)N2CCC[C@H]2C(N)=O)no1 | -2.2 | -6.0 | 0.6 | 14.9* | -3.1 | -0.2 | 3.1
CC(C)C(NC(=O)/C(=C\c1ccco1)NC(=O)c1ccco1)C(=O)O (configuration not stated) | -6.6 | 1.8 | 1.5 | 19.1* | -2.4 | -0.7 | -4.4
CCN(Cc1ccccc1)C(=O)C(=O)c1cn(CC(=O)N2CCCC2)c2ccccc12 | -3.1 | 5.8 | 0.5 | 15.6* | 6.1 | -0.7 | -3.5
CC(=O)c1ccc(Oc2cnccn2)cc1 | 0.4 | -5.2 | 0.0 | 16.1* | -6.7 | -0.5 | -2.3
CSc1ccccc1NC(=O)C1=CC(c2ccc(C)cc2)=NS(=O)(=O)N1C | -1.3 | -10.5 | -1.5 | -8.2 | -4.7 | · | ·
CC(C)Cn1c(SCC(=O)NCCCN2CCCC2=O)nc2ccccc21 | 4.5 | -6.5 | 0.1 | 15.9* | 3.7 | -0.5 | -5.0
CCc1cccc(C)c1NC(=O)CN(C)C1=NS(=O)(=O)c2ccccc21 | 0.5 | -3.2 | -1.4 | 2.2 | -2.0 | · | ·
CCOC(=O)C(C(=O)N(C)C)c1ncc(C(F)(F)F)cc1Cl (configuration not stated) | 2.1 | 8.0 | -2.0 | 18.8* | 4.5 | -0.6 | 1.9
O=C(Nc1ccccc1Cl)C1CCN(S(=O)(=O)c2cccc3nonc23)CC1 | 4.0 | -13.2 | -1.3 | 4.2 | 16.5 | · | ·
CC1CCN(c2nc3c(c(=O)[nH]c(=O)n3C)n2CCSc2ncccn2)CC1 | -1.5 | -2.7 | · | 60.1* | -20.9 | -0.5 | -3.2
COCCN1C(=O)c2cc(C(=O)Nc3ccc(OC)c(OC)c3)ccc2C1Nc1ccc(OC)c(OC)c1 (configuration not stated) | ? | -0.2 | -0.7 | 3.6 | 2.2 | · | ·
NC1=C(Cl)C(=O)c2ccc(S(N)(=O)=O)cc2C1=O | -4.3 | -17.9 | · | 5.9 | 23.5 | · | ·
CC1(C)CC(CCNS(=O)(=O)c2ccccc2)(c2ccccc2)CCO1 (configuration not stated) | 2.8 | 3.4 | -1.8 | 1.1 | 3.7 | · | ·
Cc1ccc(N(CN2C(=O)C3C4CCC(C4)C3C2=O)C(=O)c2ccco2)cc1 (configuration not stated) | 0.2 | 0.3 | 0.4 | -3.1 | -6.7 | · | ·
COc1ccc(C2=NO[C@@](CC(=O)O)(C(=O)Nc3ccc4c(c3)OCCO4)C2)cc1 | -10.2 | 0.1 | -0.9 | 15.5* | -3.4 | 1.0* | 2.4
Cc1ccc(CNC(=O)C2CC(=O)OC23CCCC3)c(C)c1 (configuration not stated) | 2.4 | 14.9 | -1.2 | 16.1* | 12.8 | -0.3 | 0.8
CN(CC(=O)Nc1ccc(N2CCOCC2)cc1)Cc1cc(=O)n2ccsc2n1 | 3.9 | -2.2 | -0.5 | 0.6 | 1.6 | · | ·
COc1ccc(NC(=O)CSc2nc3ccccc3nc2N2CCOCC2)c(OC)c1 | 3.8 | 1.1 | 7.8 | 15.6* | -9.3 | -0.6 | -4.5
C/C=C1\NC(=O)[C@H](C)NC(=O)[C@@H](NC(=O)[C@H](Cc2ccc(O)cc2)NC(=O)[C@@H](NC(=O)/C(C)=C/C)C(C)C)[C@@H](C)OC(=O)[C@H](CC(C)C)NC(=O)[C@@H](CCC(=O)O)NC1=O | 2.7 | -3.2 | · | 10.9 | · | · | ·
SMILES | Granule exo inh | ABHD5-PLIN5 inh | NTR1 agonist | HTR2A ag | B2AR ag | OPRM1 ag | HTR2A ag conf
c1ccc(N2CCN(Cc3ccsc3)CC2)nc1 | -0.2 | 1.0 | -1.4 | 35.4* | -7.1 | -0.6 | 102.2*
COc1ccc(/C=N/n2c(N)c(S(=O)(=O)c3cccs3)c3nc4ccccc4nc32)cc1OC | 1.6 | -3.7 | 5.2 | -3.4 | 19.3 | · | ·
CCOc1ccc(S(=O)(=O)NCC2(N3CCCCC3)CCCCC2)cc1 | 8.3 | -2.5 | 0.9 | 16.8* | 7.1 | -0.7 | -1.2
O=C(CN1CCN(c2ccccn2)CC1)Nc1ccc(Oc2ccccc2)cc1 | -4.7 | 4.4 | 0.2 | 33.5* | -10.3 | -0.6 | 92.2*
CCC1=NN(C(=O)C(=O)Nc2ccc(Br)cc2)C(O)(C(F)(F)F)C1 (configuration not stated) | 2.0 | 21.2 | -0.5 | -6.9 | 14.0 | · | ·
Cc1occc1C(=O)N1CCN(c2ccc(Cl)c(Cl)c2)CC1 | -2.9 | -0.1 | 8.0 | 35.9* | -2.3 | -0.3 | 12.6
CC1(/[N+]([O-])=C\c2ccccc2F)CCCCC1=O (configuration not stated) | 12.1 | -0.7 | -0.2 | 16.4* | 0.1 | -0.1 | -1.1
CC(C)N=c1scc(-c2cccs2)n1/N=C/c1ccc(O)c(O)c1O | 3.4 | -22.9 | 4.7 | 14.6* | 9.6 | 1.1* | 17.8*
Cc1ccc(Cn2c(=O)c3ccccc3n3nc(C)cc23)cc1 | -3.1 | -3.8 | 7.4 | 0.0 | 1.2 | · | ·
CC(C)Oc1ccc(C(=O)Nc2ccc(N3CCN(C(=O)c4ccco4)CC3)cc2)cc1 | -0.3 | 3.5 | 1.0 | 14.6* | 7.2 | -0.1 | -1.7
CC(=O)Nc1cccc(NC(=O)Cc2cccs2)c1 | 10.3 | 6.5 | 0.5 | 3.1 | -3.7 | · | ·
C=CCCC(=O)N1C[C@H]2CON(C)[C@H]2C[C@H]1c1ccc(N2CCCCC2)cc1 | 3.5 | -3.7 | · | 2.9 | · | · | ·
COc1ccc(S(=O)(=O)N(C)CC(=O)N2CCCCC2)cc1Cl | 6.5 | 5.5 | 1.1 | 14.5* | -3.5 | -0.5 | -0.7
CN(CC(=O)Nc1cccnc1)S(=O)(=O)c1ccc(Br)cc1 | -0.7 | -3.1 | 0.4 | 16.9* | 0.6 | -0.7 | -3.6
O=C(COC(=O)C1(c2ccccc2F)CCCC1)N1CCNC1=O | -2.6 | -3.5 | -0.5 | 4.6 | -3.3 | · | ·
CCOc1ccccc1NC(=O)CCN1CCN(S(=O)(=O)c2ccc(Br)cc2)CC1 | -0.7 | 12.6 | 4.7 | 16.9* | -0.8 | -0.1 | 1.0
S=C1SCCCN1Cc1ccc(Cl)cc1 | -2.5 | 7.2 | · | 3.5 | · | · | ·
Cc1cc(OC(=O)c2cccc(F)c2)c([N+](=O)[O-])c(=O)[nH]1 | -0.1 | 1.1 | 1.1 | 14.5* | -3.8 | -0.4 | -2.9
